# NADH coupling – inhibition of NAD/NADH coupling enzymes, library profiling; coupled PK/LDH NADH assays, four targets; IC50, µM (highest dose often 10 µM), without a hit: at the highest dose inhibition; 0.02% of 65,000 active;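 active = single-dose screening hits from any of four coupled enzyme assays that gave an IC50 when retested across doses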;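 note: the DPM-DC format reads NADH fluorescence rather than 340 nm absorbance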
# Autofluor 339 – intrinsic fluorescence of library compounds, ex339/em460 – biochemical, MLSMR library, data from DPM-DC assay, artefact control, profiling panel | compound autofluorescence, ex339/em460 nm, NADH buffer; hits give high values; 1 = no-compound wells, NADH background | 5.5% of 65,000 active | fluorescence fold increase at 10 µM | AID 709;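 active = at 10 µM, mean starting fluorescence two-fold or more over control wells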;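 note: signal is the first read of a kinetic run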
# A340 absorber – compound absorbs light at 340 nm; compound absorbance at 340 nm, fold over control; fold change at 10 µM; 65,000 tested, under 10 active; AID 708;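 active = at 10 µM dose, initial 340 nm absorbance at least 2 fold that of control wells; inactive = change under 2 fold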;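 note: initial absorbance extrapolated from kinetic A340 decline of NADH oxidation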
# MK inhibit – blocks S. pneumoniae mevalonate kinase; purified MK, PK/LDH-coupled NADH absorbance 340 nm; inhibition, % at 10 µM; 0.48% of 65,000 active; AID 555;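 active = ranked among the strongest by inhibition in the single 10 µM screen, a fixed top-ranked set picked for dose follow-up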
# PMK inhibit – S. pneumoniae PMK inhibition. inhibition, % at 10 µM. 0.49% of 65,000 active. purified PMK, PK/LDH-coupled NADH absorbance 340 nm;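 active = top-ranked compounds by inhibition in the single 10 µM screen, taking a fixed number of the strongest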;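 note: 0% = full reaction with DMSO carrier and 100% = background rate without enzyme reaction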
# DPM-DC inhibit – blocks S. pneumoniae diphosphomevalonate decarboxylase; purified DPM-DC, PK/LDH coupled NADH fluorescence; calls only at 10 µM; 0.49% of 65,000 active;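 active = the 320 compounds with the highest percent inhibition in the single-dose primary screen, excluding strongly autofluorescent ones, cut at about 32% in these data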;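 note: kinetic rate of NADH fluorescence loss reporting ADP formed by the decarboxylase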
# Starred values were filed as active, the others as inactive; i = inactive; · = no result shown; + = active, no number. In the library only some 6.5% were active in any assay of this set; here they are far more common.
SMILES,NADH coupling,Autofluor 339,A340 absorber,MK inhibit,PMK inhibit,DPM-DC inhibit
Cc1cc2nc(C3CCN(CC4COc5ccccc5O4)CC3)[nH]c2cc1C (centres undefined),11%,1,0.99,1,12,i
Cc1cccc2cc(C#N)c(SCC(=O)N3CCC(C)CC3)nc12,8%,1.1,1,6,14,i
COc1ccc(CCNc2oc(-c3ccc(C)cc3)nc2C#N)cc1OC,8%,2.1*,1.1,2,13,·
COc1ccccc1CNc1ncnc2nc[nH]c12,23%,1.2,1,12,6,+
O=C(CN1C(=O)CCC1=O)Nc1nc(-c2nc3ccccc3s2)cs1,4%,2.1*,1.1,5,3,·
CCOC(=O)c1ccc(NC(=O)c2ccc3c(c2)OCO3)cc1,2%,1.1,1.1,3,4,i
O=C1CC(c2ccco2)CC2=C1C(c1ccccc1)n1nc(C(F)(F)F)nc1N2 (centres undefined),12%,2.8*,1.1,9,7,i
COc1ccc(-c2nc3ccccc3c(=O)n2CCCN2CCOCC2)cc1,4%,1.1,1,4,8,i
CS(=O)(=O)N(CC(=O)NC1CCCC1)c1ccc2c(c1)OCCO2,6%,1.1,1,6,13,i
CC(=O)c1ccc(Oc2ncnc3sccc23)c(CN2CCOCC2)c1,8%,1,1,0,25*,i
Cn1c(NC(=O)c2cc(Br)ccc2Cl)cc(=O)n(C)c1=O,4%,1.1,1.1,6,7,i
CCN1CCCC1CNC(=O)CSc1cc(=O)n(C)c2cc(Cl)ccc12 (centres undefined),1%,1.3,1.1,0,4,i
O=C(NCc1ccco1)N1c2ccccc2Sc2ccccc21,6%,1.1,1,6,12,i
Cc1ccc(-c2nnn(CC(=O)N(CC(=O)NC3CCCCC3)c3cnc4ccccc4c3)n2)o1,3%,1.2,0.98,13,4,i
Cc1ccc(C)c(NC(=O)CNS(=O)(=O)c2ccccc2)c1,6%,1.1,1,10,4,i
CCN(CCO)c1ccc(-n2c(N)c(C(=O)OC)c3nc4ccccc4nc32)cc1,6%,1.1,1.1,0,19,i
COc1ccc(/C(O)=C2/C(=O)C(=O)N(CCCN(C)C)C2c2cccc(Cl)c2)cc1OC (centres undefined),7%,1,1,12,8,i
Cc1cc(C)cc(N(CC(=O)N2CCN(Cc3ccccc3)CC2)S(=O)(=O)c2c(C)noc2C)c1,0%,1,1,0,0,i
CCC(C)c1ccc(O)c(NC(=O)c2ncn[nH]2)c1 (centres undefined),13%,1.1,1.1,13,15,i
CN(C1=NC(=O)C(CC(=O)Nc2ccc(Br)cc2)S1)c1ccc(O)cc1 (centres undefined),5%,1.1,1,6,2,i
OCCNCC1(O)C2CC3CC(C2)CC1C3 (centres undefined),15%,1.1,0.99,12,26*,i
CCOc1ccccc1CN1C(=O)NC(C)(c2ccccc2)C1=O (centres undefined),4%,1.1,1,0,11,i
COc1ccc2[nH]c(=O)c(CNC3CCCCC3)cc2c1,3%,2.7*,1,7,7,·
CCOC(=O)C1=C(O)C(=O)N(c2ccc(S(N)(=O)=O)cc2)C1c1ccc(OC)cc1 (centres undefined),27%,2.1*,1.1,21,35*,i
CC(C)CNC(=O)COc1ccc2c3c(c(=O)oc2c1)CCC3,19%,2*,1.1,3,15,+
SMILES,NADH coupling,Autofluor 339,A340 absorber,MK inhibit,PMK inhibit,DPM-DC inhibit
CCSc1nc2n(n1)C(c1cccc(F)c1)C1=C(CCCC1=O)N2 (centres undefined),8%,2.6*,1.1,1,0,i
CCOc1ccc2oc(-c3ccccc3)c(C(=O)N3CCN(C)CC3)c2c1,0%,2.2*,1.1,0,0,·
Cc1cc(C)nc(Nc2nc(C)c3cc4c(cc3n2)OCO4)n1,13%,3.5*,1.1,9,16,·
OCCCCNc1cccc2ccccc12,9%,3.7*,0.99,8,10,·
COc1cccc2cc(C(=O)N3CCc4ccccc4C3)c(=O)oc12,5%,1.2,1.1,5,9,i
Cc1c2c(nc3c(C(=O)NC4CCCC4)cnn13)CCCC2,12%,4.9*,1,0,23,·
CCC(Sc1ccc2nnc(-c3ccc(F)cc3)n2n1)C(=O)O (centres undefined),12%,2*,1,10,12,i
CC(C)c1ccc2oc(-c3ccc(NC(=O)c4ncn[nH]4)cc3)nc2c1,8%,3.6*,1.1,12,4,·
CCOC(=O)C1CCN(C(=O)c2cc3cc4cc(OC)ccc4nc3o2)CC1,6%,5.1*,1,0,11,·
COc1ccc(-c2noc(CCC(=O)N3CCN(c4cc(C)ccc4C)CC3)n2)cc1,3%,1.1,1.1,7,2,i
O=C(CN(Cc1ccccc1F)S(=O)(=O)c1ccc(Cl)cc1)NCCCO,1%,1.1,1,2,0,i
CCn1c(/C=N/n2cnnc2)nc2ccccc21,8%,2.1*,1.2,3,12,·
C=CCOc1nc(N(C)C)nc(N(C)C)n1,2%,1.1,0.99,5,0,i
NC(=O)C1CCCN(C(=O)Nc2cccc3ccccc23)C1 (centres undefined),4%,2.3*,1.1,4,0,i
Nn1c(CSc2nc3ccccc3o2)nnc1CSc1nc2ccccc2o1,3%,1,0.96,9,15,i
Cc1cccc(OCCCc2c(C)n[nH]c2C)c1,4%,1.1,1,11,26*,i
COc1ccc(C(c2nnnn2CC2CCCO2)N2CCN(c3ccccc3)CC2)cc1 (centres undefined),79%,1.3,1.1,66*,77*,+
CCOC(=O)c1c(NC(=O)c2cc(C3CC3)on2)sc2c1CCCC2,14%,2.1*,1.1,0,27*,·
O=c1oc2ccc(Br)cc2cc1-c1nc2ccccc2o1,10%,2.3*,1,9,6,i
CN1CC=C2C(C#N)=C(N)C(C#N)(C#N)[C@H](c3cccc(Cl)c3)C2C1 (some centres undefined),4%,1.4,1,6,0,i
Cc1cc(C)n2nc3ccccc3c2n1,4%,2,1.1,2,10,i
COc1cc(CNC2CCCC2)cc(OC)c1,14%,1.1,1.1,41*,0,i
Cc1ccc(-c2cc(C(=O)N3CCN(c4ncccn4)CC3)c3ccccc3n2)cc1,6%,1.3,1.1,0,17,i
O=c1[nH]c(-c2ccccc2O)nc2c1CCCC2,7%,3.3*,1.1,3,0,i

# Screens from PubChem.
